DAGLB inhibitor: diacylglycerol lipase beta (human) inhibition. Q8NCG7. HEK293T DAGLB membrane lysate, EnzChek fluorogenic substrate. inhibition, % at 5.17 µM. actives 0.059% (n = 340,000); in the data active = inhibition above about 34%;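 also: 0% = enzyme with vehicle and 100% = wells lacking enzyme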
ANO1 activ: activators or potentiators of mouse TMEM16A chloride channel; B-score at 10 µM; HEK293 TMEM16A/YFP-H148Q/I152L, iodide quench fluorescence; hits give low values; AID 623877; actives 0.3% (n = 340,000);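 active = fluorescence-ratio B-score plate-corrected deviation score at least 3 library SD below zero, with starting fluorescence score within 5 deviations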;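 also: channel opened by trigger with iodide after compound preincubation; score built on the fluorescence ratio of max minus min over baseline; more negative score means more quench and so TMEM16A activation or potentiation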
ABCB6 inh MLPCN: inhibitors of human ABC transporter ABCB6 | actives 0.19% (n = 360,000) | fluorescence ratio to DMSO, % at 10 µM | K562-ABCB6 porphyrin accumulation, flow cytometry, 1 h; hits give low values | Q9NP58 | AID 602162;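 active = fluorescence ratio to DMSO below 75%, the collection mean minus 3 SD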;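 also: signal is porphyrin accumulated inside mitochondria; 100% equals median channel fluorescence of DMSO control wells; lower ratio means ABCB6 inhibition with less porphyrin fluorescence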
hiPSC survival: hiPSC single-cell survival enhancement; ATPlite luminescence; 100% = ROCK inhibitor wells, 0% = DMSO; survival enhancement, % at 20 µM; actives 0.044% (n = 360,000); AID 602274; in the data active = survival enhancement above about 18%;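 also: cells exposed to compounds for 16 hours before the ATP read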
ANO1 block: mouse TMEM16A channel inhibition, primary screen | Q8BHY3 | HEK293 TMEM16A/YFP iodide influx fluorescence, ionomycin | normalized B-score (activity score, 25-100; higher = stronger inhibition) at 10 µM | actives 1.2% (n = 310,000) | AID 588511;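 active = ratio plate-corrected score three or more library SD toward inhibition, starting fluorescence score within five deviations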;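 also: score derived from kinetic fluorescence span divided by baseline fluorescence per well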
* hit, by the source's call. A selection: hits, their analogues and other compounds. The true share with any hit is near 1.5%.

How did Cc1cccc(CS(=O)(=O)c2ncc(Cl)c(C(=O)NCc3ccc4c(c3)OCO4)n2)c1 do in these assays?
DAGLB inhibitor: 3; ANO1 activ: inactive; ABCB6 inh MLPCN: 97; hiPSC survival: 0; ANO1 block: inactive

Results for CCOC(=O)c1ccc(NC(=O)c2sc3nc4n(c(=O)c3c2C)CCC4)cc1 ?
DAGLB inhibitor: 3; ANO1 activ: inactive; ABCB6 inh MLPCN: 97; hiPSC survival: 0; ANO1 block: inactive

What do the screens show for `Cc1cc(Cl)ccc1NS(=O)(=O)c1c(C)[nH]c(=O)[nH]c1=O`?
DAGLB inhibitor: 0; ANO1 activ: inactive; ABCB6 inh MLPCN: 101; hiPSC survival: 0; ANO1 block: inactive

How did CCCCNC(=O)c1onc(CSc2ccc(C(C)C)cc2)c1C(=O)O do in these assays?
DAGLB inhibitor: 15; ANO1 activ: inactive; ABCB6 inh MLPCN: 95; hiPSC survival: 2; ANO1 block: 25*

Results for CCc1ccccc1NC(=O)CCS(=O)(=O)c1ccc(C)cc1 ?
DAGLB inhibitor: 0; ANO1 activ: inactive; ABCB6 inh MLPCN: 103; hiPSC survival: -1; ANO1 block: inactive

How did O=C(CSc1nc2ccc([N+](=O)[O-])cc2[nH]1)NC1CCCCCC1 do in these assays?
DAGLB inhibitor: 0; ANO1 activ: inactive; ABCB6 inh MLPCN: 86; hiPSC survival: 1; ANO1 block: 100*

How did Cc1ccc2c(c1)nc1c3ccccc3nc(-c3ccccc3N)n21 do in these assays?
DAGLB inhibitor: -10; ABCB6 inh MLPCN: 93; hiPSC survival: 3

How did O=c1[nH]c2ccc(S(=O)(=O)N3CCCCC3)cc2s1 do in these assays?
DAGLB inhibitor: -1; ANO1 activ: inactive; ABCB6 inh MLPCN: 96; hiPSC survival: 1; ANO1 block: inactive

What do the screens show for `CCn1c(=NC(=O)c2cccc(N3C(=O)CCC3=O)c2)sc2c(C)ccc(OC)c21`?
DAGLB inhibitor: -2; ANO1 activ: -8.7*; ABCB6 inh MLPCN: 98; hiPSC survival: 0; ANO1 block: inactive

How did COc1ccc(OC)c(CNc2nc3ccccc3n2CCN2CCCCC2)c1 do in these assays?
DAGLB inhibitor: -2; ANO1 activ: inactive; ABCB6 inh MLPCN: 86; hiPSC survival: 3; ANO1 block: inactive

Results for O=C(NC1CCN(Cc2ccccc2)CC1)c1cn(-c2ccccc2)nc1-c1cccnc1 ?
DAGLB inhibitor: 3; ANO1 activ: inactive; ABCB6 inh MLPCN: 95; hiPSC survival: 0; ANO1 block: inactive

Results for CCCSc1nnc(CSc2nc3ccccc3s2)n1-c1ccccc1 ?
DAGLB inhibitor: -4; ANO1 activ: inactive; ABCB6 inh MLPCN: 97; hiPSC survival: -2; ANO1 block: 100*

What do the screens show for `O=C(CS(=O)(=O)c1ccccc1)Nc1ncc([N+](=O)[O-])s1`?
DAGLB inhibitor: 2; ANO1 activ: inactive; ABCB6 inh MLPCN: 98; hiPSC survival: 0; ANO1 block: inactive

Results for COc1ccccc1-c1ccc(SCc2cccc(C)c2)nn1 ?
DAGLB inhibitor: -4; ANO1 activ: inactive; ABCB6 inh MLPCN: 101; hiPSC survival: -1; ANO1 block: 100*

How did COc1ccc(N/C=C/C(=O)c2ccc(C)cc2)c([N+](=O)[O-])c1 do in these assays?
DAGLB inhibitor: 8; ANO1 activ: -7.2*; ABCB6 inh MLPCN: 88; hiPSC survival: -2; ANO1 block: inactive

What do the screens show for `CCc1nc(NCc2ccc3c(c2)OCO3)c2oc3ccccc3c2n1`?
DAGLB inhibitor: -8; ANO1 activ: inactive; ABCB6 inh MLPCN: 93; hiPSC survival: -1; ANO1 block: inactive

What do the screens show for `Cc1cc(NC(=O)c2ccc(F)cc2)n(-c2ccccn2)n1`?
DAGLB inhibitor: -5; ANO1 activ: inactive; ABCB6 inh MLPCN: 91; hiPSC survival: 0; ANO1 block: inactive

What do the screens show for `CCOC(=O)c1cnc(SCC(=O)Nc2cc(C(F)(F)F)ccc2N2CCOCC2)nc1N`?
DAGLB inhibitor: -2; ANO1 activ: -7.1*; ABCB6 inh MLPCN: 97; hiPSC survival: -1; ANO1 block: inactive

What do the screens show for `O=C(/C=C/c1ccccc1)c1cc(Br)ccc(=O)c1O`?
DAGLB inhibitor: 25; ANO1 activ: inactive; ABCB6 inh MLPCN: 106; hiPSC survival: -3; ANO1 block: 100*

What do the screens show for `COC(=O)c1[nH]c2ccccc2c1NC(=O)CCN1CCSCC1`?
DAGLB inhibitor: -3; ANO1 activ: inactive; ABCB6 inh MLPCN: 99; hiPSC survival: 26*; ANO1 block: inactive

Results for CC(C)(C)c1ccc(C(=O)CC(=O)c2cc(Cl)ccc2O)cc1 ?
DAGLB inhibitor: -17; ANO1 activ: inactive; ABCB6 inh MLPCN: 96; hiPSC survival: 0; ANO1 block: 25*

How did CCOC(=O)c1sc(NC(=O)c2cc(-c3ccccc3C)nc3ccccc23)c(C#N)c1C do in these assays?
DAGLB inhibitor: 0; ANO1 activ: inactive; ABCB6 inh MLPCN: 97; hiPSC survival: 0; ANO1 block: 100*

How did CC1=C(C(=O)N(C(C)C)C(C)C)CC(CC(=O)NC(c2ccccc2)c2ccccc2)C(=O)N1CCC1=CCCCC1 (stereo unspecified) do in these assays?
ABCB6 inh MLPCN: 98; hiPSC survival: 3

How did COC(=O)[C@]12CCCCC=C1N(Cc1cccc3ccccc13)C(=O)[C@H](CC(=O)N1CCN(C(=O)c3ccco3)CC1)C2 do in these assays?
ABCB6 inh MLPCN: 98; hiPSC survival: -1

What do the screens show for `CC1CC(=O)c2c(cc3c(-c4c(O)cc(O)c5c(O)c6c(cc45)OC(C)CC6=O)c(O)cc(O)c3c2O)O1` (stereo unspecified)?
DAGLB inhibitor: 26; ANO1 activ: -20*; ABCB6 inh MLPCN: 134; hiPSC survival: -3; ANO1 block: inactive

Results for Cc1nn(-c2ccccc2)c(C)c1/C=N/n1cnnc1 ?
DAGLB inhibitor: 2; ANO1 activ: inactive; ABCB6 inh MLPCN: 100; hiPSC survival: -1; ANO1 block: inactive
